Source: PubChem
Only some compounds are listed: those with a hit (about 5.3% of all), similar ones and a draw of the others.
IMPase cell inh: qHTS Assay for Identifying the Cell-Membrane Permeable IMPase Inhibitors | CHO-M1 cells, IP1 accumulation, HTRF TR-FRET ratio | inhibition (IP1 accumulation), % at 46.1 µM | 120,000 tested, under 10 active; active = well fitted curve in the direction sought with a large enough effect in the signal ratio, not every such curve was filed as active; inconclusive = small, poorly fitted or top-dose-only effect, or a change in a side signal; inactive = no such curve, though single readings can be large or run the other way; the % refers to the signal ratio;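 note: cells stimulated with carbachol in lithium chloride buffer; plate controls were DMSO basal wells for no effect and reference inhibitor wells for full effect; higher means more IMPase inhibition seen as more IP1 and lower FRET ratio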
Target sequence (P97697 whole entry, looked up): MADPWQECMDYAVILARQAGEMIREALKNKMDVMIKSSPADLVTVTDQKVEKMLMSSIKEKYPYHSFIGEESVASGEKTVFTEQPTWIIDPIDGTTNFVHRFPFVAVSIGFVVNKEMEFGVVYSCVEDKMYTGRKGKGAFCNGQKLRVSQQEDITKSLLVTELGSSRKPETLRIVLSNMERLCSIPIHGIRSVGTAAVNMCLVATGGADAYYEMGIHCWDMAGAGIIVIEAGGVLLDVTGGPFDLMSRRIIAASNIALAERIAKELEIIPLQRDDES
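In this qHTS, compounds (final up to 46 uM) act on CHO-M1 cells that are then activated through the M1 receptor with carbachol, in pH 7.4 buffer containing 50 mM LiCl, for 30 min. IP1 accumulation is quantified by the IP-One immunoassay.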
PNC assembly inh: High Content Assay for Compounds that inhibit the Assembly of the Perinucleolar Compartment; activity change (PNC), negative = inhibition, % at 10 µM; PC3M PTB-GFP, PNC prevalence imaging, 16 h; active compounds read low; hit rate 3.1% among 140,000; AID 2417, 2010;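 active = readout at or below -70, meaning at least 70% loss of cells showing the perinucleolar compartment, a nuclear body marking cancer cells; inconclusive = readout between -30 and a set limit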;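 note: plate controls were DMSO wells for no effect and camptothecin positive control wells for full effect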
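PC3M cells stably expressing PTB-GFP, 750–1000 cells/well, treated 16 h at 37 °C with compound (23 nl of library stock), in duplicate. After paraformaldehyde fixation and Hoechst stain, imaged at 20x; PNC prevalence scored by image analysis.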
IMPase Li cell: qHTS Assay for Identifying the Cell-Membrane Permeable IMPase Inhibitors: Potentiation with Lithium; CHO-M1 cells, IP1 TR-FRET (IP-One), carbachol + lithium; Potency, µM (titrated, usually from 59.4 µM), for the others: at the top dose activity, negative = IMPase inhibition, usual class: inhibitors; hit rate 0.35% among 210,000;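 note: IP1 builds up when IMPase is blocked and the TR-FRET signal falls; potency is the fitted concentration of half-maximal effect; plate controls were basal vehicle for no effect and high inhibitor control for full effect; nearly all actives have a fitted effect of over 50% in size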
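IP1 accumulation measured by competitive TR-FRET in lysed CHO-M1 cells after 30 min compound exposure at 37C, with a small lithium addition to potentiate weak responses. Hill-equation AC50 from ratio and donor-channel data.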
HPGD block: qHTS Assay for Inhibitors of HPGD (15-Hydroxyprostaglandin Dehydrogenase). 15-hydroxyprostaglandin dehydrogenase [NAD(+)] (Homo sapiens), P15428. AID 894, 2007. purified HPGD, NADH fluorescence kinetic, PGE2 substrate. Potency, µM, inactives show at the highest dose activity change, negative = inhibition, usual class: inhibitors. hit rate 4.3% among 150,000; active = well fitted inhibition curve with a large enough effect, not every such curve was filed as active; inconclusive = small, poorly fitted or top-dose-only effect, or another doubt; inactive = no such curve, though single readings can be large or run the other way; note: potency is the fitted concentration of half-maximal effect
Target sequence (P15428 whole entry, looked up): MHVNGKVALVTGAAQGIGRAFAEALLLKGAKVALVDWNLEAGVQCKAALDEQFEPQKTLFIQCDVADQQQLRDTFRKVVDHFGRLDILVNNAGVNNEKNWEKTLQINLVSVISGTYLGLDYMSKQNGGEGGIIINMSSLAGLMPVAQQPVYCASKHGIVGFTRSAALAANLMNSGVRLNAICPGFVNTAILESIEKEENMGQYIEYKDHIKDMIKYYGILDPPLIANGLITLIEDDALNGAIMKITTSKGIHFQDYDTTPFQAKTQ
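NADH formation kinetics: reaction with 30 uM PGE2 and 1 mM NAD+ (final), 20 nM enzyme, Tris-HCl pH 8 with Tween 20, after 15 min compound preincubation at room temperature. Fluorescence change, last versus first of five reads.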
12-hLO inh: qHTS Assay for Inhibitors of 12-hLO (12-human lipoxygenase) | Polyunsaturated fatty acid lipoxygenase ALOX12 (Homo sapiens), P18054 | purified 12-hLO, xylenol orange hydroperoxide absorbance | Potency, µM (doses to about 57.1 µM), inactives show at the top dose activity change, negative = inhibition, actives largely listed as inhibitors | hit rate 0.12% among 150,000; note: potency is the fitted concentration of half-maximal effect; nearly all actives have a fitted effect of over 55% in size
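Hydroperoxide output read as Fe(III)-xylenol orange absorbance, 573-to-405 nm ratio, after 30 min reaction with 40 uM arachidonic acid. Enzyme: 150 nM purified human 12hLO, 15 min compound preincubation; 25 mM Hepes pH 7.0, room temperature.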
ALOX15B inhib: qHTS Assay for Inhibitors of 15-hLO-2 (15-human lipoxygenase 2); purified 15hLO-2, xylenol orange hydroperoxide absorbance; Polyunsaturated fatty acid lipoxygenase ALOX15B (Homo sapiens), O15296; AID 881, 2007; hit rate 0.56% among 110,000; Potency, µM (series often up to 57.1 µM), for inactives: top-dose activity change, negative = inhibition, usual class: inhibitors; note: potency is the fitted concentration of half-maximal effect; nearly all actives have a fitted effect of over 60% in size
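Screening format was qHTS against 50 nM purified 15hLO-2 in Hepes pH 7.5 with detergent. Activity follows hydroperoxide formation from 45 uM arachidonic acid, measured as 573:405 nm absorbance ratio of the ferric-xylenol orange complex.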
An asterisk follows results filed as active; ? = inconclusive; / = not tested or not shown; ! = repeats disagree; [ ] = remark or other dose. Unless noted, calls come from the whole dose curve; as a rule, active = well fitted curve in the direction sought with a large enough effect; inconclusive = small, poorly fitted or top-dose-only effect, or another doubt; inactive = no such curve, though single readings can be large; an effect the other way counts as inactive or inconclusive. Unless noted, % is set by controls: 0 for no effect and ±100 for the full control effect.

SMILES | IMPase cell inh | PNC assembly inh | IMPase Li cell | HPGD block | 12-hLO inh | ALOX15B inhib
Cc1cccc(OCC(=O)NC(=S)N2CCCc3ccccc32)c1 | 10 | 62 | -5%[38.3 µM] | -25% | -3% | 20µM*
O=C(CSc1nnnn1-c1ccccc1)CC(=O)Nc1ccc(Cl)cc1 | -2 | 35 | 15%[38.3 µM] | -31% | 10µM* | -13%
CCCCNC(=O)C(=O)N/N=C/c1ccc(OCC(=O)Nc2cccc(OC)c2)c(OC)c1 | / | ? | -13% | ? | 2% | /
CCOc1ccc2nc(NS(=O)(=O)c3ccc4c(c3)n(C)c(=O)n4C)sc2c1 | -1 | 16 | 4%[38.3 µM] | 25µM* | -6% | -18%
Cn1c(=O)n(C)c2cc(/C=N/NC(=O)c3ccc(Cl)cc3Cl)ccc21 | 5 | 64 | 8%[38.3 µM] | ? | 3% | 3%
CC(C)(C)NC(=O)CSc1nnc(NC(=O)CCn2cnc3ccccc3c2=O)s1 | -2 | -122* | 1%[38.3 µM] | -18% | 2% | 1%[2.29 µM]
CC(=O)c1cccc(NS(=O)(=O)c2c(C)n[nH]c2C)c1 | 2 | ? | -8%[38.3 µM] | -1% | -5% | -3%
CC1(C)CC(=O)c2cnc(NCC3CCCO3)nc2C1 (configuration not stated) | -1 | ? | 29%[38.3 µM] | 22µM* | 9% | 1%
O=S(=O)(c1ccc2c(c1)OCCO2)N1CCC(O)(c2ccc(Cl)cc2)CC1 | 20 | -125* | 45%[38.3 µM] | -12% | -7% | -8%
OCc1ccc(-c2ccc(-c3ccc(CO)s3)o2)s1 | / | / | -4% | ? | -3%[0.00818 µM] | ?
CCOC(=O)c1ccc(NCC(O)COc2ccccc2)cc1 (configuration not stated) | 5 | -119* | 7% | -4% | -3% | /
N#Cc1cc2c(nc1SCC(N)=O)CCCCC2 | -8 | 23 | 5%[38.3 µM] | -14% | 6% | 12%
CC(=O)Nc1ccc(C(=O)CSc2nccc(=O)[nH]2)cc1 | / | / | 5% | / | / | /
CC(O)C#C[Si](C)(C)c1ccccc1 (configuration not stated) | / | / | 10% | -4% | / | /
S=c1[nH]nc(-c2ccc3ccccc3n2)n1-c1ccc(Cl)cc1 | -18 | -6 | -6% | 10µM* | 1% | /
O=C1c2cccnc2-c2ncccc21 | 3 | 59 | -1%[38.3 µM] | -20% | -8% | -1%
COc1cc(C2C(C(=O)c3ccc(C)o3)=C(O)C(=O)N2c2cc(C)on2)cc(Br)c1O (configuration not stated) | -3 | -3 | 3%[38.3 µM] | -24% | -18% | ?
CC12CCC(C(=O)N3CCC(Cc4ccccc4)CC3)(C(=O)C1=O)C2(C)C (configuration not stated) | / | / | 9% | / | / | /
COC(=O)c1cc2cc(NS(=O)(=O)c3ccc(C)cc3)ccc2s1 | -8 | -100* | 6% | -15% | -19% | /
COCCCN1C(=O)C(=O)/C(=C(/O)c2ccc(OCC(C)C)cc2)C1c1cccnc1 (configuration not stated) | -4 | 116 | ? | -7% | 5% | 8%
CCCSC1=C(C#N)C(c2cc(OC)ccc2OC)CC(=O)N1 (configuration not stated) | -14 | 16 | 4% | 22µM* | -4% | /
O=C(COc1ccc(S(=O)(=O)N2CCCC2)cc1Cl)NCc1ccc2c(c1)OCO2 | 21 | -107* | 34%[38.3 µM] | -16% | -6% | -9%
CC(C)(C)OC(=O)NNC(=O)Nc1ccccc1C(F)(F)F | / | / | 8% | / | / | /
O=C(Nc1ncnc2sc3c(c12)CCCCC3)c1ccco1 | 10 | -124* | 21%[38.3 µM] | ? | 2% | 1%
N#Cc1ccc(CSc2nnc(NC(=O)c3ccc4ncsc4c3)s2)cc1 | / | / | 7.9µM* | / | / | /
SMILES | IMPase cell inh | PNC assembly inh | IMPase Li cell | HPGD block | 12-hLO inh | ALOX15B inhib
COc1ccccc1OCc1ccc(C(=O)N2CCN3CCCC3C2)cc1 (configuration not stated) | 14 | -9 | 4%[38.3 µM] | 20µM* | 6% | 6%
COc1ccc(C(=O)Nn2c(C)nnc2-n2nc(C)cc2C)cc1OC | 13 | -6 | 0% | 1% | 1% | /
CCCn1nnc(NC(=O)c2ccc(Cl)cc2Cl)n1 | 7 | -26 | 29%[38.3 µM] | -22% | -3% | 0%
Cc1ccc(O)c(-c2cc(C(F)(F)F)[nH]n2)c1 | 1 | 10 | -5%[38.3 µM] | 14µM* | -4% | -27%
CC(=O)N(Cc1ccco1)c1nc(C(=O)Nc2ccc(Cl)cc2)c(C)s1 | 8 | ? | 8% | ? | -6% | /
Cc1cc(NS(=O)(=O)c2ccc(NC(=O)c3cc(-c4cccnc4)nc4ccc(Cl)cc34)cc2)no1 | -11 | -26 | -9%[38.3 µM] | 14µM* | -3% | -6%
CNS(=O)(=O)c1ccc(NC(=O)c2cncc(Br)c2)cc1 | / | / | 6% | / | / | /
O=[N+]([O-])c1ccc(/C=N/n2c(COc3ccccc3)n[nH]c2=S)cc1 | 12 | ? | -9%[38.3 µM] | 5µM* | -19% | -12%
COC(=O)c1c(-c2cccc(OC)c2)csc1N | 2 | 30 | 5% | -19% | 0% | /
CC1CCN(C(=O)COc2ccccc2F)CC1 | 6 | 29 | -5%[38.3 µM] | 25µM* | -3% | 5%
O=C(CCc1ccccc1)N1CCN(c2ccccn2)CC1 | / | -23 | 3% | -20% | -1% | /
COc1ccc(N2C(=O)S[C@@H]3CS(=O)(=O)C[C@@H]32)cc1 | / | -113* | 9% | -13% | 2% | /
COc1ccc(/C=C/C(=O)Nc2ccccc2C(=O)O)cc1OC | -3 | -15 | -9% | 14µM*! | ? | 4%
CC(c1ccc(C(C)(C)C)cc1)S(=O)CC(O)CO (configuration not stated) | / | -112* | -10% | -4% | -2% | /
COc1nc(NCCO)nc(Nc2ccc([N+](=O)[O-])cc2)n1 | 1 | 22 | -5% | 20µM* | -6% | /
COc1cc(OC)c(NC(=S)Nc2cccc(C)c2)cc1Cl | 1 | -24 | -4% | 16µM* | -6% | /
O=C(Cn1cc(C(=O)C2CC2)c2ccccc21)Nc1ccc(Br)cc1 | 3 | / | / | / | / | /
CC(Sc1nnc(-c2cccs2)n1-c1ccccc1)C(=O)NCc1ccc2c(c1)OCO2 (configuration not stated) | 3 | 37 | 22%[38.3 µM] | -2% | -2% | -4%
N#Cc1cc2c(nc1SCc1cccnc1)CCC2 | 3 | -8 | 25%[38.3 µM] | -20% | 3% | 4%
CCOC(=O)c1ccc(NS(=O)(=O)c2ccc(Cl)nc2)cc1 | / | / | 3% | / | / | /
COc1ccc(COC(=O)c2ccc(N3CCCC3=O)cc2)cc1F | -5 | -23 | 6%[38.3 µM] | 14µM* | -3% | 1%
COc1cccc(-n2c([S-])c(C(=O)Nc3ccc(C(F)(F)F)cc3)[n+]3ccccc23)c1 | / | / | -11% | / | / | /
COC(=O)C(Cc1ccccc1)NC(=O)c1cccc(S(=O)(=O)N(C)C)c1 (configuration not stated) | / | / | 2% | / | / | /
CCOC(=O)CN/C=C(\C#N)c1ccccc1 | / | 30 | -7% | -10% | -2% | /
O=c1[nH]ncc2c3ccccc3n(Cc3ccccc3F)c12 | -7 | 18 | 10µM* | -12% | -4% | -8%
